Values joined by “and” are separate entries in the source; they are usually repeats but may differ in a detail not shown here. Identical values can stand only once. In all, about 5,500 compounds went through this assay and about 2,000 (36%) were called active. Roughly 18% stayed inconclusive and do not appear here. Cut-off read from the data, not from the text of the source: active = normalized growth mostly below about 0.91 (no sharp cut-off); inconclusive = no clear call, values can overlap the other calls; inactive = mostly above about 0.92. Some of the results follow.
Experiment: chemical genetic growth profiling, strain panel (AID 1159580);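 note: tested at 20 µM; growth read once vehicle control cultures reached saturation at 30 °C; 1 = growth at the plate median or of vehicle wells; lower values mean less growth of the strain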
Conditions: S. cerevisiae deletion strains, growth OD

Measured: normalized growth

CN[C@@H]1[C@H](OC2[C@H](O[C@H]3[C@H](O)[C@@H](O)[C@H](N=C(N)N)[C@@H](O)[C@@H]3N=C(N)N)O[C@@H](C)[C@]2(O)C=O)O[C@@H](CO)[C@H](O)[C@H]1O (stereo not given in full)
inactive: locus YAL013W, strain DEP1, hits give low values 1 | locus YAL021C, strain ccr4, hits give low values 1 | locus YAL026C, strain drs2, hits give low values 0.993 | locus YAL030W, strain snc1, hits give low values 1.01 | locus YBL061C, strain skt5, hits give low values 1.01 | locus YBR009C, strain hhf1, hits give low values 0.988 | locus YBR021W, strain FUR4, hits give low values 1.02 | locus YBR023C, strain chs3, hits give low values 1 | locus YBR171W, strain sec66, hits give low values 1.01 | locus YBR229C, strain ROT2, hits give low values 1.02 | locus YBR231C, strain swc5, hits give low values 1.03 | locus YBR279W, strain paf1, hits give low values 0.999 | locus YCL011C, strain gbp2, hits give low values 0.992 | locus YCL016C, strain dcc1, hits give low values 0.98 | locus YCL029C, strain bik1, hits give low values 1.01 | locus YCL069W, strain vba3, hits give low values 1.01 | locus YCR088W, strain abp1, hits give low values 0.998 | locus YDL005C, strain med2, hits give low values 1.01 | locus YDL035C, strain GPR1, hits give low values 1.01 | locus YDL040C, strain nat1, hits give low values 0.999 | locus YDL074C, strain BRE1, hits give low values 1.01 | locus YDL101C, strain DUN1, hits give low values 1.01 | locus YDL134C, strain PPH21, hits give low values 1.01 | locus YDL185W, strain tfp1, hits give low values 0.996 | locus YDL192W, strain arf1, hits give low values 1.01 | locus YDR001C, strain nth1, hits give low values 0.987 | locus YDR069C, strain doa4, hits give low values 1.04 | locus YDR101C, strain arx1, hits give low values 1.01 | locus YDR137W, strain rgp1, hits give low values 1.03 | locus YDR159W, strain sac3, hits give low values 0.978 | locus YDR162C, strain NBP2, hits give low values 1 | locus YDR195W, strain ref2 1.04 | locus YDR297W, strain sur2, hits give low values 1.02 | locus YDR318W, strain mcm21, hits give low values 1.01 | locus YDR334W, strain swr1, hits give low values 1.01 | locus YDR335W, strain msn5, hits give low values 1.01 | locus YDR388W, hits give low values 1.02 | locus YDR392W, strain spt3, hits give low values 0.959 | locus YDR502C, strain sam2, hits give low values 1.02 | locus YEL003W, strain gim4, hits give low values 1.01 | locus YEL037C, strain rad23, hits give low values 1 | locus YEL061C, strain CIN8 (second series), hits give low values 1.01 | locus YEL061C, strain CIN8, hits give low values 1.01 | locus YER015W, strain faa2, hits give low values 1 | locus YER016W, strain bim1, hits give low values 0.987 | locus YER110C, hits give low values 1.03 | locus YER111C, strain swi4, hits give low values 1 | locus YER155C, strain BEM2 (second series), hits give low values 1.04 | locus YER155C, strain BEM2, hits give low values 0.995 | locus YER167W, strain BCK2, hits give low values 1.01 | locus YFR010W, strain ubp6, hits give low values 1.03 | locus YGL078C, strain dbp3, hits give low values 1 | locus YGL086W, strain mad1, hits give low values 1.01 | locus YGL167C, strain pmr1, hits give low values 1.02 | locus YGL173C, strain kem1, hits give low values 1.03 | locus YGL227W, strain vid30, hits give low values 0.998 | locus YGL240W, strain doc1, hits give low values 1.05 | locus YGL248W, strain PDE1, hits give low values 1.01 | locus YGL253W, strain hxk2, hits give low values 0.977 | locus YGR135W, strain pre9, hits give low values 1.01 | locus YGR229C, strain SMI1, hits give low values 1 | locus YGR252W, strain gcn5, hits give low values 1.01 | locus YHR013C, strain ard1, hits give low values 1.01 | locus YHR027C, strain rpn1, hits give low values 1 | locus YHR030C, strain SLT2, hits give low values 1.01 and 0.961 | locus YHR079C, strain IRE1 (second series), hits give low values 1.02 | locus YHR079C, strain IRE1, hits give low values 0.991 | locus YHR094C, strain hxt1, hits give low values 1.02 | locus YHR129C, strain ARP1, hits give low values 1.01 | locus YHR142W, strain chs7, hits give low values 1 | locus YHR200W, strain rpn10, hits give low values 1.02 | locus YIL066C, strain RNR3, hits give low values 1.02 | locus YIL073C, strain SPO22, hits give low values 1.05 | locus YIL125W, strain kgd1, hits give low values 1.01 | locus YIR030C, strain dcg1, hits give low values 1.01 | locus YJL092W, strain hpr5, hits give low values 1.01 | locus YJL095W, strain BCK1 (second series), hits give low values 1.01 | locus YJL095W, strain BCK1, hits give low values 1.01 and 0.996 | locus YJL115W, strain asf1, hits give low values 1.01 | locus YJL129C, strain trk1, hits give low values 1.02 | locus YJL134W, strain LCB3, hits give low values 1 | locus YJL154C, strain vps35, hits give low values 1 | locus YJL164C, strain tpk1, hits give low values 0.983 | locus YJL166W, strain qcr8, hits give low values 1.02 | locus YJL168C, strain set2, hits give low values 1.01 | locus YJL187C, strain SWE1 (second series), hits give low values 1.02 | locus YJL187C, strain SWE1, hits give low values 1.01 | locus YJR043C, strain POL32, hits give low values 1.01 | locus YJR066W, strain TOR1, hits give low values 0.978 | locus YJR075W, strain HOC1, hits give low values 1.01

From PubChem BioAssay AID1159580 (chemical genetic matrix, 2015)
